In all, about 5,500 compounds went through this assay and about 2,000 (36%) were called active. Not shown: some 18% with an inconclusive outcome. Rule as the data show it: active = normalized growth mostly below about 0.91 (no sharp cut-off); inconclusive = no clear call, values can overlap the other calls; inactive = mostly above about 0.92. This is one part of the list.
Experiment: chemical genetic growth profiling, strain panel (AID 1159580);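 also: tested at 20 µM; growth read once vehicle control cultures reached saturation at 30 °C; 1 = growth at the plate median or of vehicle wells; lower values mean less growth of the strain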
Conditions: growth OD
[1] = S. cerevisiae deletion strains, locus YAL013W, strain DEP1, stronger effect = lower value
[2] = S. cerevisiae deletion strains, locus YBR229C, strain ROT2, stronger effect = lower value
[3] = S. cerevisiae deletion strains, locus YDL101C, strain DUN1, stronger effect = lower value
[4] = S. cerevisiae deletion strains, locus YDR150W, strain NUM1, stronger effect = lower value
[5] = S. cerevisiae deletion strains, locus YEL061C, strain CIN8, stronger effect = lower value
[6] = S. cerevisiae deletion strains, locus YGR078C, strain PAC10, stronger effect = lower value
[7] = S. cerevisiae deletion strains, locus YHR030C, strain SLT2, stronger effect = lower value
[8] = S. cerevisiae deletion strains, locus YHR087W, strain rtc3, stronger effect = lower value
[9] = S. cerevisiae deletion strains, locus YJR043C, strain POL32, stronger effect = lower value
[10] = S. cerevisiae deletion strains, locus YJR075W, strain HOC1, stronger effect = lower value
[11] = S. cerevisiae deletion strains, locus YLR039C, strain RIC1, stronger effect = lower value
[12] = S. cerevisiae deletion strains, locus YLR058C, strain SHM2 (second series), stronger effect = lower value
[13] = S. cerevisiae deletion strains, locus YLR085C, strain ARP6, stronger effect = lower value
[14] = S. cerevisiae deletion strains, locus YLR262C, strain YPT6, stronger effect = lower value
[15] = S. cerevisiae deletion strains, locus YML094W, strain GIM5, stronger effect = lower value
[16] = S. cerevisiae deletion strains, locus YMR219W, strain ESC1, stronger effect = lower value
[17] = S. cerevisiae deletion strains, locus YMR263W, strain SAP30, stronger effect = lower value
[18] = S. cerevisiae deletion strains, locus YMR307W, strain GAS1, stronger effect = lower value
[19] = S. cerevisiae deletion strains, locus YNL153C, strain GIM3, stronger effect = lower value
[20] = S. cerevisiae deletion strains, locus YNL298W, strain CLA4 (second series), stronger effect = lower value
[21] = S. cerevisiae deletion strains, locus YNL322C, strain KRE1, stronger effect = lower value
[22] = S. cerevisiae deletion strains, locus YNR030W, strain Alg12, stronger effect = lower value
[23] = S. cerevisiae deletion strains, locus YOL006C, strain TOP1, stronger effect = lower value
[24] = S. cerevisiae deletion strains, locus YPL055C, strain LGE1, stronger effect = lower value
[25] = S. cerevisiae deletion strains, locus YPL241C, strain CIN2, stronger effect = lower value
[26] = S. cerevisiae deletion strains, locus YPR135W, strain CTF4, stronger effect = lower value

Measured: normalized growth

S=c1[nH]nc(-c2ccco2)n1-c1ccc2c(c1)OCCO2
inactive: [1] 0.998 | [2] 0.985 | S. cerevisiae deletion strains, locus YCL061C, strain MRC1, stronger effect = lower value 0.994 | [3] 0.989 | S. cerevisiae deletion strains, locus YDL134C, strain PPH21, stronger effect = lower value 0.991 | [4] 1.02 | [5] 1.02 | [6] 0.979 | [7] 1.05 | [8] 0.983 | [9] 0.987 | [10] 0.985 | S. cerevisiae deletion strains, locus YKL190W, strain CNB1, stronger effect = lower value 0.989 | [11] 0.972 | [12] 0.98 | [13] 0.994 | [14] 0.991 | [15] 1 | [16] 0.991 | [17] 1.02 | [18] 1.05 | [19] 0.993 | [20] 1.01 | [21] 0.988 | [22] 1.01 | [23] 0.978 | [24] 0.971 | [25] 1 | [26] 1.06 | S. cerevisiae strains, strain wild type, stronger effect = lower value 0.979

COc1ccc(-n2c(SCc3ccc(Br)cc3)nnc2-c2ccco2)cc1
active: [14] 0.803
inactive: [1] 0.972 | [2] 1 | [3] 1 | [4] 0.962 | [5] 1.01 | [6] 0.987 | S. cerevisiae deletion strains, locus YGR229C, strain SMI1, stronger effect = lower value 0.978 | [7] 0.79 | [8] 0.996 | S. cerevisiae deletion strains, locus YJL187C, strain SWE1, stronger effect = lower value 1.01 | [9] 0.98 | [10] 0.969 | [11] 0.803 | [12] 0.989 | [13] 0.947 | [15] 0.993 | [16] 0.993 | [17] 0.989 | [18] 0.893 | [19] 0.996 | [20] 0.917 | [21] 0.984 | [22] 0.966 | [23] 0.889 | [24] 0.976 | [25] 0.986 | [26] 0.844

Source: PubChem BioAssay AID1159580 (chemical genetic matrix, 2015)
